A selection: hits, their analogues and other compounds. The true share with any hit is near 2.8%.
SMARCA2 activ – SMARCA2 (BRM) function activators, primary screen, cell-based, luminescence, high throughput. MG213 cells, MMTV-luciferase reporter, dexamethasone, overnight. activation, % at 9.1 µM. 370,000 tested, 1% active. AID 652017, 2013; in the data active = activation above about 7.8%;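 note: 0% = vehicle wells and 100% = reference activator wells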
KLK7 zymogen act – proKLK7 zymogen activators, primary screen, biochemical, fluorescence intensity. Kallikrein-7 (Homo sapiens), P49862. purified proKLK7, EDANS-DABCYL substrate fluorescence; 100% is mature enzyme control, 0% vehicle. activation, % at 7 µM. 370,000 tested, 0.9% active;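 active = activation above the mean of all tested compounds plus 3 SD, computed per campaign excluding outliers beyond control limits, cut at about 13% in these data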
Target sequence (P49862 whole entry, looked up): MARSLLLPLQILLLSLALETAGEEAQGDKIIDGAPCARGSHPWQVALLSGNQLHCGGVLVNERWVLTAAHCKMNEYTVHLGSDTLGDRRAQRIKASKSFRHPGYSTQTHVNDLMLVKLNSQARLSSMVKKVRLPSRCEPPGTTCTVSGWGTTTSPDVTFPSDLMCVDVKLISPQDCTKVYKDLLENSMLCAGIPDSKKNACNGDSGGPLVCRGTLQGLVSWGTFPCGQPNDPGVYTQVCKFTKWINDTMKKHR
MsrA act – bovine MsrA enzyme activators, primary screen, biochemical, absorbance, HTS; Methionine sulfoxide reductase A (Bos taurus); purified bovine MsrA, absorbance read-out; activation, % at 10.6 µM; 360,000 tested, 0.3% active; AID 602163, 2012; in the data active = activation above about 7.5%;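 note: 0% = vehicle and 100% = reference activator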
MsrA inhibitor – bovine MsrA enzyme inhibitors, primary screen, biochemical, absorbance, HTS. purified bovine MsrA, absorbance read-out. inhibition, % at 15.5 µM. 360,000 tested, 0.75% active. AID 651718, 2012;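 note: 0% = vehicle wells with enzyme and 100% = reference inhibitor wells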
MsrA inh confirm – bovine MsrA inhibitors, retest, confirmation, biochemical, absorbance, HTS | shares compounds with MsrA inhibitor | purified bovine MsrA, absorbance read-out | inhibition, % at 15.5 µM | 2,300 tested, 41% active;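 note: coupled to thioredoxin reductase with NADPH and selenocystamine and DMSO as substrate; 0% = vehicle only and 100% = full effect of reference inhibitor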
SMARCA2 act conf – SMARCA2 (BRM) function activators, confirmation, cell-based, luminescence, triplicate | shares compounds with SMARCA2 activ | MG213 cells, MMTV-luciferase with dexamethasone, overnight; MG213 cells expressing E1A, Rb sequestered; DMSO wells 0%, reference activator 100% | activation, % at 9.1 µM | 3,500 tested, 30% active | AID 652260, 2013;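 active = activation above its plate's cutoff, the mean activation of tested wells plus 3 SD, cut at about 7.9% in these data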
VP16 Luc act – GAL4-VP16 luciferase reporter activation, counter-screen for SMARCA2 (BRM) activator project, cell-based, pG5luc, luminescence, high throughput; shares compounds with SMARCA2 activ; HEK293 GAL4-VP16 pG5luc reporter; scaled: DMSO wells 0%, SAHA wells 100%; activation, % at 9.1 µM; 3,500 tested, 41% active; AID 686939, 2013;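 active = activation above the solvent-only control well mean plus 3 SD, averaged across control plates, cut at about 5.2% in these data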
KLK7 act conf – proKLK7 zymogen activators, confirmation, biochemical, fluorescence intensity, triplicate | 3,200 tested, 68% active | shares compounds with KLK7 zymogen act | activation, % at 7 µM | purified proKLK7, EDANS-DABCYL substrate fluorescence; scaled: vehicle 0, mature enzyme 100;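 active = activation, as change over the incubation, above the mean of all tested compounds plus 3 SD, cut at about 13% in these data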
EDANS interfere – EDANS-DABCYL substrate optical interference, artefact control for kallikrein-7 zymogen activator project, biochemical, fluorescence intensity, high throughput; shares compounds with KLK7 zymogen act; no enzyme, 4 h; solvent 0%, active enzyme control 100%; activation, % at 7 µM; 3,200 tested, 80% active;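 active = activation above the all-compound mean plus 3 SD, ignoring values outside control-based bounds, cut at about 4.8% in these data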;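 note: value is the 4 h activation minus the activation read at time zero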
K7 EDANS ctr – counter-screen for kallikrein-7 activators: EDANS-DABCYL interference, dose response. EDANS-DABCYL peptide fluorescence interference, no enzyme. shares compounds with KLK7 zymogen act. 250 tested, 20% active. EC50, µM;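 active = compounds that raise the fluorescence signal in this interference counterscreen, with EC50 at or below 10 µM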;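 note: intact quenched peptide substrate alone read at 355 nm excitation and 520 nm emission; signal is fluorescence gain from T0 to T4 after four hours at room temperature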
* hit, by the source's call; · = no result shown. Cut-off read from the data, not from the text of the source, unless noted: active = inhibition above about 4.5%; inactive = the rest.

SMILES	SMARCA2 activ	KLK7 zymogen act	MsrA act	MsrA inhibitor	MsrA inh confirm	KLK7 act conf	EDANS interfere	others
CCN(CC)c1ccc(C=Nc2cc(C)cc(C)c2)c(O)c1	-4	-5	-7	4	·	·	·
COc1ccc(OC)c(C(O)c2ncc(-c3ccc(C(F)(F)F)cc3)[nH]2)c1 (configuration not stated)	-5	1	-3	0	·	·	·
COc1cc(C(=O)NC2CCCCN(C)C2=O)cc(OC)c1OC (configuration not stated)	-2	0	·	0	·	·	·
Fc1ccccc1/C=N/Nc1ncnc2nc[nH]c12	9.6*	-1	-5	8.9*	4	·	·	SMARCA2 act conf=17*;VP16 Luc act=5.8*
COC(=O)CCCC[C@@H]1O[C@H](CCc2ccccc2)CC2=C1C(=O)OC(C)(C)O2	-2	1	5	-1	·	·	·
COc1cccc(N2CCN(C(=O)CCn3nnc4ccccc43)CC2)c1	9.4*	1	·	·	·	·	·	SMARCA2 act conf=7;VP16 Luc act=1
COc1ccc(S(=O)(=O)N2CCOCC2)cc1NC(=O)c1ccc(SC)cc1OC	-5	0	-2	1	·	·	·
CCCC1=C(C(=O)OCC)C(c2ccco2)C(C#N)=C(N)O1 (configuration not stated)	0	1	-4	1	·	·	·
CCCc1cc(=O)oc2c3c(cc(OCC(=O)N4CCC(C(=O)O)CC4)c12)OC(C)(C)CC3	-1	65*	-3	5.0*	1	77*	76*
Cc1nnc(N/N=C/c2ccc(-c3ccccc3F)o2)n1N	12*	0	1	6.1*	6.0*	·	·	SMARCA2 act conf=7;VP16 Luc act=9.2*
O=C(N/N=C/c1ccc2c(c1)OCO2)c1ccc2c(c1)OCCO2	10*	1	-5	4.9*	4	·	·	SMARCA2 act conf=4;VP16 Luc act=5
O=c1c2cc(C(F)(F)F)ccc2sn1-c1ccccc1	-2	0	7	-1	·	·	·
N#CC(C(=O)C12CC3CC(CC(C3)C1)C2)c1nc2ccccc2[nH]1 (configuration not stated)	-3	-1	-2	2	·	·	·
CC(=O)Nc1cccc(NC(=O)c2cc3ccccc3o2)c1	3	1	-1	1	·	·	·
COc1cc(C(=O)N2CCN(c3ccccc3)CC2)c2ccccc2n1	-3	0	-3	0	·	·	·
CCOC(=O)N1CCN(C(=O)c2ccc3nc4ccsc4c(=O)n3c2)CC1	-1	15*	-3	5.1*	2	25*	20*	K7 EDANS ctr=>70
COc1ccc(-c2cc(C(=O)OCC(=O)N3CCOCC3)c3ccccc3n2)cc1	1	59*	-6	4.7*	1	144*	141*
O=S(=O)(c1ccc(SCc2ccc(Br)cc2)nc1)N1CCCCC1	-2	0	-3	-1	·	·	·
COc1ccc(CCNC(=O)c2cc3cc(F)ccc3nc2C)cc1OC	-4	0	-3	0	·	·	·
Cc1ccccc1NC(=O)COC(=O)c1cc(S(=O)(=O)N2CCOCC2)ccc1C	0	0	-1	1	·	·	·
Cc1cc(NC(=O)CSc2nnnn2-c2ccccc2F)no1	-1	-1	-3	0	·	·	·
COc1ccc2cc(-c3nc4ccccc4n3C)c(=O)oc2c1	4	22*	-5	4.9*	2	39*	35*
COCc1nnc(NC(=O)c2sc3ccccc3c2Cl)s1	9.8*	-1	-4	5.0*	3	·	·	SMARCA2 act conf=17*;VP16 Luc act=7.5*
O=C(O)c1ccc(/C=C/c2ccc3cccc(O)c3n2)cc1	8.0*	7	-5	5.6*	5.3*	·	·	SMARCA2 act conf=16*;VP16 Luc act=6.2*
O=C(COc1ccc2oc(-c3ccco3)cc(=O)c2c1)N1CCCCC1	0	61*	-6	4.7*	3	60*	60*
SMILES	SMARCA2 activ	KLK7 zymogen act	MsrA act	MsrA inhibitor	MsrA inh confirm	KLK7 act conf	EDANS interfere	others
CCOC(=O)c1cc(C)nc(SC)c1C#N	0	-1	-2	0	·	·	·
CNc1oc(/C=C/c2ccccc2)nc1C#N	1	80*	-5	4.8*	4.6*	64*	68*
Cc1ccc(S(=O)(=O)N2C[C@@H](C)[C@]3(C2)[C@H](O)[C@H](OC(=O)Nc2c(C)noc2C)C[C@H]2C(=O)N(c4ccccc4)C(=O)[C@H]23)cc1	5	0	-2	0	·	·	·
c1ccc(-c2nc3nc4ccccc4nc3n2CC2CCCO2)cc1 (configuration not stated)	4	18*	-5	5.2*	5.2*	5	7.8*
CCOC(=O)c1c(NC(=O)c2ccccc2N(C)S(=O)(=O)c2ccccc2)sc2c1CCCC2	-3	-20	-3	1	·	·	·
O=C(O)c1ccc(/C=N/Nc2ccc(F)cc2F)cc1	11*	0	-4	5.6*	4	·	·	SMARCA2 act conf=6;VP16 Luc act=5
Cc1nc(Nc2ccncc2)c2oc3ccccc3c2n1	10*	1	-9	5.4*	2	·	·	SMARCA2 act conf=20*;VP16 Luc act=1
O=c1oc2ccccc2cc1-c1nc2ccccc2o1	1	89*	-18	5.2*	4	74*	86*
CSCCC(C(=O)NC1CCCC1)n1c(C2CCCC2)nc2ccccc21 (configuration not stated)	-7	0	·	1	·	·	·
C=CCN1[C@@H](CC(C)C)COc2cccc(N3CCSCC3)c2S1(=O)=O	-2	0	·	·	·	·	·
CC(=O)NC(C)C(=O)N1CCCC1C(=O)N1CCCC1C(=O)NC(C)C(=O)NC1C(=O)NC(CC(C)C)C(=O)NC2CCCCNC(=O)CCC(C(=O)NC(Cc3ccc(O)cc3)C(=O)O)NC(=O)C3CCC(=O)OCC(NC(=O)C4CCCN4C(=O)C(Cc4c[nH]c5ccccc45)NC2=O)C(=O)NC(CC(=O)OC1C)C(=O)NC(Cc1c[nH]c2ccccc12)C(=O)N3 (configuration not stated)	-3	0	·	·	·	·	·
O=C(N=Nc1c(O)[nH]c2ccccc12)c1ccco1	8.2*	1	-9	6.8*	5.0*	·	·	SMARCA2 act conf=23*;VP16 Luc act=9.8*
Cc1cccc(C(=O)Nc2c(-c3ccc(C(F)(F)F)cc3)nc3ncccn23)c1	5	0	·	·	·	·	·
CCC(=O)Nc1cc2c(cc1Cl)-c1ccccc1C2	9.5*	0	-3	0	·	·	·	SMARCA2 act conf=3;VP16 Luc act=5

Compound activity as filed in PubChem BioAssay.
